DAX1 inh-1 – inhibits human nuclear receptor DAX1; P51843; HEK293 Gal4-DAX1 luciferase reporter, luminescence; inhibition, % at 6.75 µM; actives 0.99% (n = 340,000);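 active means inhibition above the mean over all tested compounds plus 3 SD, cut at about 4.2% in these data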;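 further: inhibition shows as a rise in luminescence from relieved DAX1 repression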
hcDAF12 agonist – H. contortus DAF-12 activation, primary screen. HEK293 hcDAF-12 lit1-tk-luc reporter, luminescence; 0% DMSO, 100% Δ7-dafachronic acid. AID 652067. activation, % at 6.8 µM. actives 1.4% (n = 370,000);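 active means activation above the mean of all tested compounds plus 3 SD, cut at about 5.5% in these data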
hgDAF12 agonist – activates the H. glycines DAF-12 receptor ligand-binding domain; HEK293 GAL4-hgDAF12 UAS-luciferase reporter, agonist luminescence; normalized to butyrate control; activation, % at 6.8 µM; actives 1.8% (n = 370,000); AID 687014;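 active means activation above a cutoff set at the mean of all screened compounds plus 3 SD, cut at about 10% in these data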
DAX1 inh-2 – DAX1 (NR0B1) inhibition, primary screen | HEK293T StAR-luciferase reporter, SF-1/DAX-1 repression relief | inhibition, % at 6.8 µM | actives 1.1% (n = 370,000);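 active means inhibition above the mean over all tested compounds plus 3 SD, cut at about 3.6% in these data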;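 further: higher inhibition means more luminescence from relief of DAX-1 repression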
ssDAF12 agonist – S. stercoralis DAF-12 activation, primary screen. HEK293 ssDAF-12/GRIP1 lit1-tk-luc reporter, luminescence; % of 3 µM dafachronic acid response. actives 1% (n = 370,000). activation, % at 6.8 µM. AID 652126;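 active means activation above the mean over all tested compounds plus 3 SD, cut at about 0.9% in these data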
LXR ag – LXR-beta agonism as hcDAF-12 counter-screen. shares compounds with hcDAF12 agonist. HEK293 Gal4-LXR tk-luc reporter, luminescence, 24 h; normalized: DMSO 0%, positive control 100%. activation, % at 6.8 µM. 3,400 tested, under 10 active. AID 743027;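 active means mean percent activation of the reporter above a cutoff set as the average over tested compounds plus their standard deviation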
Target sequence (P55055 whole entry, looked up, the tested form may be a part): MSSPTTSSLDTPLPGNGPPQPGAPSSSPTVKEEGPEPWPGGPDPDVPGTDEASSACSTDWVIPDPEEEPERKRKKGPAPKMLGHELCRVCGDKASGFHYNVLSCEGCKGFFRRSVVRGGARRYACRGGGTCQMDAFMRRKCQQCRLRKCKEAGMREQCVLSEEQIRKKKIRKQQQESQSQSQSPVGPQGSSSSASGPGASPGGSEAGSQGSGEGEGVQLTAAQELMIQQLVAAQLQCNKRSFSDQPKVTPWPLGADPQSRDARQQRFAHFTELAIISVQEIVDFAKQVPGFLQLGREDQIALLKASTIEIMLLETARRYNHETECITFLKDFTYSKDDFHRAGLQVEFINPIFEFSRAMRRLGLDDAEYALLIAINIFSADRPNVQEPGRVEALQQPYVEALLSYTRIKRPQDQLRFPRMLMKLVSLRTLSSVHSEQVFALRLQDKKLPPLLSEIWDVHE
hcDAF12 ag – hcDAF-12 agonism, confirmation assay. shares compounds with hcDAF12 agonist. HEK293 hcDAF-12 lit1-tk-luc reporter, luminescence; % of Δ7-dafachronic acid response. activation, % at 6.8 µM. actives 61% (n = 3,400). AID 743032;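 active means mean activation across triplicate tests above the threshold derived from the earlier primary screen, cut at about 5.5% in these data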
Of the large screens only hits and unclear results are named; the others gave an inactive call (follow-up assays come after a bar, where shown). Sampled rows, rich in hits. Any-hit rate of the full collection: about 4.1%.

Cc1ccc(NP(=O)(c2ccc(N(C)C)cc2NC(=O)c2cccs2)N2CCOCC2)cc1 (stereo not given)	hcDAF12 agonist 8.4, ssDAF12 agonist 1.5 | LXR ag inactive | hcDAF12 ag inactive
C=CCN(C)CC#Cc1ccccc1C	none (no result: DAX1 inh-1)
COc1cccc(NC(=O)c2cc3ccccc3oc2=O)c1	hcDAF12 agonist 7.2, hgDAF12 agonist 13.2 | LXR ag inactive | hcDAF12 ag 8.7
Cc1cc(NC(=O)COC(=O)c2oc3c(Cl)cccc3c2C)no1	hcDAF12 agonist 6.8 | LXR ag inactive | hcDAF12 ag inactive
COC(=O)[C@@H](Cc1ccccc1)NC(=O)[C@H]1O[C@@H](n2cnc3c(N)ncnc32)[C@H](O)[C@@H]1O	none (no result: DAX1 inh-1)
O=C(Nc1nc2ccccc2s1)C1CCCO1 (stereo not given)	hcDAF12 agonist 7.5 | LXR ag inactive | hcDAF12 ag 6.7
O=C(CSc1nnc(-c2ccccn2)n1Cc1ccco1)Nc1ccc(Oc2ccccc2)cc1	none (no result: DAX1 inh-1)
COc1ccc(C(=O)CCNc2cccc(Cl)c2)cc1	none
Cc1ccc(/C=N/c2sc3c(c2C#N)CCC3)s1	none
Cc1cc(C)n(-c2nc(C)nc3c2cnn3-c2ccccc2)n1	hcDAF12 agonist 10.3 | LXR ag inactive | hcDAF12 ag 7.8
CCOC(=O)c1[nH]c2ccccc2c1NC(=O)CC(C)(C)C	hcDAF12 agonist 6.8 | LXR ag inactive | hcDAF12 ag inactive
COC(=O)c1cc(N=Nc2c(C)[nH]c3ccccc23)cc(C(=O)OC)c1	none
CC(C)NC(=O)CSc1ccccc1C(=O)N1CCN(S(=O)(=O)Cc2ccccc2)CC1	none
O=C(C(=O)N1CCN(S(=O)(=O)c2ccc(Cl)cc2)CC1)c1cccc(C(F)(F)F)c1	none (no result: DAX1 inh-1)
COc1cccc(NC(=O)NC2CCCCN(Cc3ccc(C)cc3)C2=O)c1 (stereo not given)	none (no result: DAX1 inh-1)
O=C(O)Cc1sc(Nc2cccc3ccccc23)nc1-c1ccc(Cl)cc1	hcDAF12 agonist 6.7 | LXR ag inactive | hcDAF12 ag inactive
CN(C)CCC(=O)c1ccc2c(c1)OCO2	none
N=c1oc2cc(O)ccc2cc1C(=O)Nc1nc2ccccc2s1	hcDAF12 agonist 7.2 | LXR ag inactive | hcDAF12 ag 11.1
CCn1cnc2cc(NCc3cccs3)ccc21	none
COc1ccc(CNC(=O)C2CC(c3ccccc3[N+](=O)[O-])=NO2)cc1 (stereo not given)	none
CN1CCN(CCCNC(=O)Cn2nc(-c3ccccc3)ccc2=O)CC1	hcDAF12 agonist 8.5 | LXR ag inactive | hcDAF12 ag inactive
COC(=O)c1cccc(C(=O)Nc2ccc(C)cc2)n1	hcDAF12 agonist 7.1, ssDAF12 agonist 1.0 | LXR ag inactive | hcDAF12 ag 7.5
Oc1cc(Cl)cc(Cl)c1Cl	none
c1ccc(N2CC3CCc4ccccc4C3=N2)cc1 (stereo not given)	hcDAF12 agonist 12, ssDAF12 agonist 1.4 | LXR ag inactive | hcDAF12 ag 12
Fc1cccc2sc(Nc3nc4cc5c(cc4s3)OCCO5)nc12	hcDAF12 agonist 10 | LXR ag inactive | hcDAF12 ag 20
Cc1ccc(NC(=O)c2c(Cl)nc3ccccn23)cc1	hcDAF12 agonist 11.5, hgDAF12 agonist 12.7, ssDAF12 agonist 1.1 | LXR ag inactive | hcDAF12 ag 10.3
Oc1[nH]c2ccccc2c1C=Nc1ccc2c(c1)OCCO2	hcDAF12 agonist 8.4, hgDAF12 agonist 13 | LXR ag inactive | hcDAF12 ag 6.9
O=C(CCl)NC1CCCCN(Cc2ccc(OC(F)(F)F)cc2)C1=O (stereo not given)	none (no result: DAX1 inh-1)
CCN=C1NN=C(c2cc(C)n(CCc3ccccc3)c2C)CS1	none
COc1ccc(NC(=O)c2cc3ccccc3o2)cc1	hcDAF12 agonist 7.2, hgDAF12 agonist 12 | LXR ag inactive | hcDAF12 ag 7.3
O=c1oc2ccccc2cc1-c1nc2ccccc2o1	hcDAF12 agonist 8.8, ssDAF12 agonist 1.0 | LXR ag inactive | hcDAF12 ag 6.3
CCN(CC)CCn1c(NC(=O)c2ccc(C(F)(F)F)cc2)nc2ccccc21	none
O=C1C(C=NCc2ccncc2)=C(O)c2ccccc21	none
C[C@H](O)[C@@H]1C(=O)N2CCc3c([nH]c4c(-c5ccc6c(c5)OCO6)cccc34)[C@@H]2C[C@@H]1N(C)C(=O)OCc1ccccc1	none (no result: DAX1 inh-1)
O=C(Nc1cccnc1Cl)c1cc2ccccc2o1	DAX1 inh-1 4.2, hcDAF12 agonist 9.3, hgDAF12 agonist 12, ssDAF12 agonist 2.8 | LXR ag inactive | hcDAF12 ag inactive
Cc1ccc2nc(CCCc3nc4ccc(C)cc4[nH]3)[nH]c2c1	none
CCOC(=O)N1N=C(c2ccccc2)CC1(O)C(F)(F)F (stereo not given)	none
COC(=O)[C@]12C[C@H](CC(=O)NCC34CC5CC(CC(C5)C3)C4)C(=O)N(Cc3ccccc3)C1=C[C@H](C1CCCC1)O[C@@H]2C	none (no result: DAX1 inh-1)
Cc1cnc(NC(=O)CCCc2nc3ccccc3s2)s1	hcDAF12 agonist 10, hgDAF12 agonist 12, ssDAF12 agonist 5.3 | LXR ag inactive | hcDAF12 ag 6.9
COc1ccc(N=Nc2ccc3ccccc3c2)c(O)c1	hcDAF12 agonist 8.1 | LXR ag inactive | hcDAF12 ag 12.4
Cc1c(O)ccc(/C=N/Nc2ncccc2[N+](=O)[O-])c1O	hcDAF12 agonist 7.5, ssDAF12 agonist 1.2 | LXR ag inactive | hcDAF12 ag 6.0
CCOC(=O)C1=CC[C@@H](c2ccccc2)C(C#N)(C#N)[C@H]1/C=C/c1ccccc1	none (no result: DAX1 inh-1)
c1ccc(N2CC3COc4ccccc4C3=N2)cc1 (stereo not given)	hcDAF12 agonist 16.1, hgDAF12 agonist 19.7, DAX1 inh-2 3.9, ssDAF12 agonist 2.8 | LXR ag inactive | hcDAF12 ag 13.7
O=[N+]([O-])c1ccc2cn[nH]c2c1	hcDAF12 agonist 8.3 | LXR ag inactive | hcDAF12 ag inactive
CCOc1ccc2nc(NC(=O)CSc3ccc(Cl)cc3)sc2c1	none
COc1ccc(C(=O)n2nc(C)cc2Nc2ccccc2)cc1	hcDAF12 agonist 8.7, ssDAF12 agonist 1.4 | LXR ag inactive | hcDAF12 ag 9.6
CCCCON1C(=O)c2cccc3cccc(c23)C1=O	hcDAF12 agonist 9.6 | LXR ag inactive | hcDAF12 ag 7.4
COC(=O)C1=C(C)N(C)C(=NCc2ccc(OC)cc2)NC1c1ccc(F)cc1 (stereo not given)	none (no result: DAX1 inh-1)
CN(/N=C/c1ccc2c(c1)OCO2)c1ccccc1	hcDAF12 agonist 9.1, hgDAF12 agonist 11.2 | LXR ag inactive | hcDAF12 ag inactive
Clc1ccc(/C=N/Nc2nnc(Cl)c3ccccc23)cc1	hcDAF12 agonist 7.0, ssDAF12 agonist 1.6 | LXR ag inactive | hcDAF12 ag 8.7

High-throughput results from PubChem BioAssay.
